Here are results for one sequence from paper PMC7862700, “An all-to-all approach to the identification of sequence-specific readers for epigenetic DNA modifications on cytosine”.

What all share (assay): DAPPL (digital affinity profiling via proximity ligation, sequencing); 10 mM Tris-HCl pH 7.5, 50 mM NaCl, 1 mM DTT, 4% glycerol, room temperature, 30 min; GST-TFs on glutathione beads, 16-mer random dsDNA library, 0.1% formaldehyde crosslink after washing; high values mean tight binding
For one assay, the target named is T1, FEV (Homo sapiens, UniProt Q99581 1-238).
T1 sequence: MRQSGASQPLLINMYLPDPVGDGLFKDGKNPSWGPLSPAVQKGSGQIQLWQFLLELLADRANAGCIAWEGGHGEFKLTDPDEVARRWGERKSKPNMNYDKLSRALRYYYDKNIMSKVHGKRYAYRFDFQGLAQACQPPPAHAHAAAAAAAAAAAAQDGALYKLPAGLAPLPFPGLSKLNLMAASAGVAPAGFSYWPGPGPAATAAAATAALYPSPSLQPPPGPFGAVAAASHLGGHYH
The note with it: protein: recombinant; tags: N-terminal GST; dsDNA, one strand shown. In outline:
(§1)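 Binding signal is each hexamer's read frequency for a factor divided by its frequency in the tag-only sample. The factors were GST-fused human transcription factors from yeast, captured on glutathione beads, DNA-barcoded and pooled with that sample. Pools were incubated with 200 nmole of a random double-stranded 16-mer DNA library in Tris/NaCl/DTT/glycerol buffer at room temperature for 30 min, then washed, crosslinked with 0.1% formaldehyde, proximity-ligated with BsaI/T4 ligase (1 h, 37 °C), PCR-amplified and sequenced on an Illumina NextSeq500.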

A further assay concerns the target ETV5 (Homo sapiens, UniProt P41161 1-510). The note with it: protein: recombinant; tags: N-terminal GST; dsDNA, one strand shown. In outline: as §1
In another assay the target is HSF1 (Homo sapiens, UniProt Q00613 1-529). The following applies: protein: recombinant; tags: N-terminal GST; chain copies: 3; dsDNA, one strand shown. In outline: as §1
A further assay has as its target T2, SPIC (Homo sapiens, UniProt Q8N5J4 1-248).
T2 sequence: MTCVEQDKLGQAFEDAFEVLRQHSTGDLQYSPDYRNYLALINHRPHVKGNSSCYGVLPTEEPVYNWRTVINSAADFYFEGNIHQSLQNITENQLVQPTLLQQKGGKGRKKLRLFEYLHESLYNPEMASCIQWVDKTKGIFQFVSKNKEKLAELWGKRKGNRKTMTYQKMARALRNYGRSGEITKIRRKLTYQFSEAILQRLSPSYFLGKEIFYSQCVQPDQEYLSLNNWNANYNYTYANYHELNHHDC
The following applies: protein: recombinant; tags: N-terminal GST; dsDNA, one strand shown. Put shortly: as §1

The next assay has as its target ELF4 (Homo sapiens, UniProt Q99607 1-663). The following applies: protein: recombinant; tags: N-terminal GST; dsDNA, one strand shown. Put shortly: as §1
A further assay has as its target T3, ELK4 (Homo sapiens, UniProt P28324-2 1-405).
T3 sequence: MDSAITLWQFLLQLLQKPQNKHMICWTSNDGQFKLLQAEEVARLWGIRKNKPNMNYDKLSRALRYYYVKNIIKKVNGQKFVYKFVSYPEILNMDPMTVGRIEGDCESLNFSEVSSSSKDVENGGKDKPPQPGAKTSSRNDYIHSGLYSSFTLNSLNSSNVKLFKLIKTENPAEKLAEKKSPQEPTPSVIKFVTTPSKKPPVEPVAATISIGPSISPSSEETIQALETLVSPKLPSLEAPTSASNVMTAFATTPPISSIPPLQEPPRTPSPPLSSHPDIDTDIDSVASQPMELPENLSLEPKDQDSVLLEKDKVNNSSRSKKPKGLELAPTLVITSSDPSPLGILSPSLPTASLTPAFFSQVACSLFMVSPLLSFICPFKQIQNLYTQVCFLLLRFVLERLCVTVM
The following applies: protein: recombinant; tags: N-terminal GST; dsDNA, one strand shown. In outline: as §1

The target in the next assay is T4, ETV2 (Homo sapiens, UniProt O00321 1-342).
T4 sequence: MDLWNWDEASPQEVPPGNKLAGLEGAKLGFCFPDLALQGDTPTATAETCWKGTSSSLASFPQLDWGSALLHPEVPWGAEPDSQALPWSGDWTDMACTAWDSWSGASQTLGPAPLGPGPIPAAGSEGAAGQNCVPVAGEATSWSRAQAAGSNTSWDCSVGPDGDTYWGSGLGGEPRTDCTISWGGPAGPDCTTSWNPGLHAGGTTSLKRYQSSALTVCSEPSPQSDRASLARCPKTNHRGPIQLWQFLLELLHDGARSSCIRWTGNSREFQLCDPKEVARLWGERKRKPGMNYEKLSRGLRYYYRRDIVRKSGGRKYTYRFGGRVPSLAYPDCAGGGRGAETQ
The note with it: protein: recombinant; tags: N-terminal GST; dsDNA, one strand shown. Put shortly:
as §1

A further assay concerns the target T5, ELF3 (Homo sapiens, UniProt P78545 1-371).
T5 sequence: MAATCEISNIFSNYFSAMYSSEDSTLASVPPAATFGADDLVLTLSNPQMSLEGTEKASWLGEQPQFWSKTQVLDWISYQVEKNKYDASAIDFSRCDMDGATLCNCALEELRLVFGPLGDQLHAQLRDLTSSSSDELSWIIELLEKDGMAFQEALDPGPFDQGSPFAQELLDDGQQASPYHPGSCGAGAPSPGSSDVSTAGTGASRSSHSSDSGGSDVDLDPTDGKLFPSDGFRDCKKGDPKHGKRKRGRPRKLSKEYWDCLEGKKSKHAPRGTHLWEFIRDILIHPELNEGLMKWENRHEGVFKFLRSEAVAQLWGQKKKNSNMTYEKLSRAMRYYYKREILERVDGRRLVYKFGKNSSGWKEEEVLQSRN
The following applies: protein: recombinant; tags: N-terminal GST; dsDNA, one strand shown. Put shortly: as §1

In another assay the target is CRX (Homo sapiens, UniProt O43186 1-299). The following applies: protein: recombinant; tags: N-terminal GST; dsDNA, one strand shown. Put shortly:
as §1

The target of the next assay is ETV1 (Homo sapiens, UniProt P50549 1-477). The following applies: protein: recombinant; tags: N-terminal GST; dsDNA, one strand shown. In outline:
as §1

The next assay concerns the target T6, ERF (Homo sapiens, UniProt P50548 1-548).
T6 sequence: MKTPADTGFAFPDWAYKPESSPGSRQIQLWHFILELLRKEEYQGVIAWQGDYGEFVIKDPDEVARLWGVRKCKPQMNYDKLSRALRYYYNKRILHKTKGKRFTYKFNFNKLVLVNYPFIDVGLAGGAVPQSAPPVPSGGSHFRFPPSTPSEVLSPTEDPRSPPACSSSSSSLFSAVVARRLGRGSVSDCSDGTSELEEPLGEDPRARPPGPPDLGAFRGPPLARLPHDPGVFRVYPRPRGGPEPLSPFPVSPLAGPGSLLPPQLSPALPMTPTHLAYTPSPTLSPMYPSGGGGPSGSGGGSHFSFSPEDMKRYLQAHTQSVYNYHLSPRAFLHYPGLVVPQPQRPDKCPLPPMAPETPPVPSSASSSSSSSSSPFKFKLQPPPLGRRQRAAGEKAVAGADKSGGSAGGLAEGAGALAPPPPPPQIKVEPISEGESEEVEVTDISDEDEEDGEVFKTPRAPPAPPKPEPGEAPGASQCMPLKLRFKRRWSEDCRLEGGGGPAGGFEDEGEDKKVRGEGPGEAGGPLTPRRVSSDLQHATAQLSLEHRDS
The following applies: protein: recombinant; tags: N-terminal GST; dsDNA, one strand shown. In outline:
as §1

A further assay has as its target T7, ETV3L (Homo sapiens, UniProt Q6ZN32 1-361).
T7 sequence: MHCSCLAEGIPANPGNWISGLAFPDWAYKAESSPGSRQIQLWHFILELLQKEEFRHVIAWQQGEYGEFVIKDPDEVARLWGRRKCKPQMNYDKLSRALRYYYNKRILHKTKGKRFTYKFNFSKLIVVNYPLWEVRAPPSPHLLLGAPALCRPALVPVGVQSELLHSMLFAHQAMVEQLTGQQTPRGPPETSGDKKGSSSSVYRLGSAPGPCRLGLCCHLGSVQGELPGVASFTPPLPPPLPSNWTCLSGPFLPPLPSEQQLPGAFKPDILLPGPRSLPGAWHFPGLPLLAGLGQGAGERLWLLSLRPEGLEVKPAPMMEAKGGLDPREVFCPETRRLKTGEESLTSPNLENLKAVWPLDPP
The following applies: protein: recombinant; tags: N-terminal GST; dsDNA, one strand shown. Put shortly:
as §1

For another assay, the target named is T8, ETS2 (Homo sapiens, UniProt P15036 1-469).
T8 sequence: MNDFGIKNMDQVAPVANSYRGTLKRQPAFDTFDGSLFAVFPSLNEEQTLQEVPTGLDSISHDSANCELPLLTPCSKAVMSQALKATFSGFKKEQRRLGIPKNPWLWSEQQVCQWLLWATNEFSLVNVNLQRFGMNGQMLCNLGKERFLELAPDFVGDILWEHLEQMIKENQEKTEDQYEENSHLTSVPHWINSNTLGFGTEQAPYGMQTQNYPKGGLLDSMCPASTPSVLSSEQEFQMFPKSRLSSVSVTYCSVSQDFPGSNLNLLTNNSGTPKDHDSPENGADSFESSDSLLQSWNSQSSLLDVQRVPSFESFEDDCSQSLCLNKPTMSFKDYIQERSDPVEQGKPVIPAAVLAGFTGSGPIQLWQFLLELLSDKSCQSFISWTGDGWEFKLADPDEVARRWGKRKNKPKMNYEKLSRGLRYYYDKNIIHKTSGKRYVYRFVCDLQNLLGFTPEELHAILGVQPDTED
The following applies: protein: recombinant; tags: N-terminal GST; dsDNA, one strand shown. In outline: as §1

The next assay has as its target T9, SPDEF (Homo sapiens, UniProt O95238 1-335).
T9 sequence: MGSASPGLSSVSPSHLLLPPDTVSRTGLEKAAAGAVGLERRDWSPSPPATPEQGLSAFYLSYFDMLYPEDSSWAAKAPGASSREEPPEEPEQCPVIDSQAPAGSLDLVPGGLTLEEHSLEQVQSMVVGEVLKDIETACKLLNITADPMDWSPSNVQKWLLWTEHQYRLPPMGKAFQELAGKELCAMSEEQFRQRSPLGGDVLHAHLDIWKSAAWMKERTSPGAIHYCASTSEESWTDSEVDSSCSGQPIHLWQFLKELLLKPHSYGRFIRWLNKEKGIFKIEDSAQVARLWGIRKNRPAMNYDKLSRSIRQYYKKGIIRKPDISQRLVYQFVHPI
The following applies: protein: recombinant; tags: N-terminal GST; dsDNA, one strand shown. In outline:
as §1

A further assay deals with T10, ETV7 (Homo sapiens, UniProt Q9Y603 1-341).
T10 sequence: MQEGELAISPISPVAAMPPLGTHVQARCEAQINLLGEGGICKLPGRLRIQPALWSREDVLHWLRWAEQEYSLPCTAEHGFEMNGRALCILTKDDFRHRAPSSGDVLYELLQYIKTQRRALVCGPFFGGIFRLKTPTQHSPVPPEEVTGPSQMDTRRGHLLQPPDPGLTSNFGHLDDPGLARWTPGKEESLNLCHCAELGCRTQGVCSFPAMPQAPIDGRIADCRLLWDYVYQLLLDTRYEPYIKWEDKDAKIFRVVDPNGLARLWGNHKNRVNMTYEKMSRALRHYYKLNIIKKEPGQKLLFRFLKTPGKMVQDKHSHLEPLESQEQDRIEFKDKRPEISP
The note with it: protein: recombinant; tags: N-terminal GST; dsDNA, one strand shown. In outline: as §1

A further assay deals with T11, ELF5 (Homo sapiens, UniProt Q9UKW6-2 1-255).
T11 sequence: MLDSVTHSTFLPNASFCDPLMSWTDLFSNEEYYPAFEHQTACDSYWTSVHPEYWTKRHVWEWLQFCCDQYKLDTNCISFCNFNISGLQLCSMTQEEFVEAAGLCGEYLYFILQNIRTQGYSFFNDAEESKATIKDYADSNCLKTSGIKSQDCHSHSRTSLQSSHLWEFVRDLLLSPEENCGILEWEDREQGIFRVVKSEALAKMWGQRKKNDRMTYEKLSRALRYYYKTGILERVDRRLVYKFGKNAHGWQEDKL
The following applies: protein: recombinant; tags: N-terminal GST; dsDNA, one strand shown. In outline: as §1

In a further assay the target is T12, ETV3 (Homo sapiens, UniProt P41162-2 1-143).
T12 sequence: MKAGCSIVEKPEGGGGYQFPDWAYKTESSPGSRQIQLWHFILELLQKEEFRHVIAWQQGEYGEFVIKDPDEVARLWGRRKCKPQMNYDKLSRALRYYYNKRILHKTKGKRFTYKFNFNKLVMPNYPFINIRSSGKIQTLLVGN
The following applies: protein: recombinant; tags: N-terminal GST; dsDNA, one strand shown. In outline:
as §1

Another assay has as its target ETV6 (Homo sapiens, UniProt P41212 1-452). The following applies: protein: recombinant; tags: N-terminal GST; dsDNA, one strand shown. In outline: as §1

Sequence of CRX (O43186 whole entry): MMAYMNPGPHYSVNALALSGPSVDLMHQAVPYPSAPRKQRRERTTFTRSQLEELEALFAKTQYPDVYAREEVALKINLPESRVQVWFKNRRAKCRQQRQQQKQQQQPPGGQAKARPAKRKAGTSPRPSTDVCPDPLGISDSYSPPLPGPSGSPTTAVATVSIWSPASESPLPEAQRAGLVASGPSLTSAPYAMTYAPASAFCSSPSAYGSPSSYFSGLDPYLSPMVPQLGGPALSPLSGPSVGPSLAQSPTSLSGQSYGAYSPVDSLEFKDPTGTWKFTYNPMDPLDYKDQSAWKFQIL
Sequence of HSF1 (Q00613 whole entry): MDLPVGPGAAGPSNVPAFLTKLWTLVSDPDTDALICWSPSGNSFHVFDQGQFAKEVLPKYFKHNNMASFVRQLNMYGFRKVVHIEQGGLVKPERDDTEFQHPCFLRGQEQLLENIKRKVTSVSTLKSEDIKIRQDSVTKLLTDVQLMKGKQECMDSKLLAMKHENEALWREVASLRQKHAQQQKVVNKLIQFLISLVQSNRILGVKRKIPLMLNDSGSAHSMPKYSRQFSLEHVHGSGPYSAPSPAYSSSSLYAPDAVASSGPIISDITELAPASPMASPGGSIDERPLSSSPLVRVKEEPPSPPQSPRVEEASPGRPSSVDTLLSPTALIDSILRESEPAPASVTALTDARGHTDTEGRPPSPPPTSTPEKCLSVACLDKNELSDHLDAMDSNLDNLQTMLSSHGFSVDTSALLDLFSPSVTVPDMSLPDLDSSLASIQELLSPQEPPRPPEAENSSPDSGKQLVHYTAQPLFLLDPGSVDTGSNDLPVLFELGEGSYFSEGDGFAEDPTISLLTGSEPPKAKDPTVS
Sequence of ETV6 (P41212 whole entry): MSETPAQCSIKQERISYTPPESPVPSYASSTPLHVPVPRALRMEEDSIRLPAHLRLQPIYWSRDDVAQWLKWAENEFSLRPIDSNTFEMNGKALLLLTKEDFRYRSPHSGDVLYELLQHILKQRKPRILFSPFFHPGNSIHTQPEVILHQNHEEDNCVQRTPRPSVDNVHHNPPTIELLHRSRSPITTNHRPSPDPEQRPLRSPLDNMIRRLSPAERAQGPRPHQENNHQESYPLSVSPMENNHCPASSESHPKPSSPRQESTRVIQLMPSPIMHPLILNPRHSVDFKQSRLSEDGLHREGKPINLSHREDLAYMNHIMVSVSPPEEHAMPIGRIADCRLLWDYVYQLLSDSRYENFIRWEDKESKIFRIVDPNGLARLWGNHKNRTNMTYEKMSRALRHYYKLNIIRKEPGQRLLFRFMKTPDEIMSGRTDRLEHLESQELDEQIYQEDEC
Sequence of ELF4 (Q99607 whole entry): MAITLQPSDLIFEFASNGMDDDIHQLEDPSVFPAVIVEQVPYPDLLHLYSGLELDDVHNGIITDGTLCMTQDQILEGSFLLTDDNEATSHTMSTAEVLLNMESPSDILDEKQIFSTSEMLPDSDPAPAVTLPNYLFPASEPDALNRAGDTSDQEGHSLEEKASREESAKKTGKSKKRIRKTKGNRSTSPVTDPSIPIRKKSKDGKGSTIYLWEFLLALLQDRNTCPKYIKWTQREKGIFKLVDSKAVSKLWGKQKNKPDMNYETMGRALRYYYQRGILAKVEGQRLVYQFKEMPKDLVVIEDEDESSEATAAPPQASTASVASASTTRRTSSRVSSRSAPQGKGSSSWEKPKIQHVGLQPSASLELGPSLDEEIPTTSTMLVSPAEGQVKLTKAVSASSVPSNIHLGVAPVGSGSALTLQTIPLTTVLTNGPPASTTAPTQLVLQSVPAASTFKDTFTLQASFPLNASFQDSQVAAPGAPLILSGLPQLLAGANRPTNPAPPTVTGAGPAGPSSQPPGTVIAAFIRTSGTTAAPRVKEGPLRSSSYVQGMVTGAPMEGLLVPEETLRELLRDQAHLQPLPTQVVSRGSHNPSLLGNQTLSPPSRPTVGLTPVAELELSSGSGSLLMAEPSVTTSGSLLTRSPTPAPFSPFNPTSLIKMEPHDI
Sequence of ETV1 (P50549 whole entry): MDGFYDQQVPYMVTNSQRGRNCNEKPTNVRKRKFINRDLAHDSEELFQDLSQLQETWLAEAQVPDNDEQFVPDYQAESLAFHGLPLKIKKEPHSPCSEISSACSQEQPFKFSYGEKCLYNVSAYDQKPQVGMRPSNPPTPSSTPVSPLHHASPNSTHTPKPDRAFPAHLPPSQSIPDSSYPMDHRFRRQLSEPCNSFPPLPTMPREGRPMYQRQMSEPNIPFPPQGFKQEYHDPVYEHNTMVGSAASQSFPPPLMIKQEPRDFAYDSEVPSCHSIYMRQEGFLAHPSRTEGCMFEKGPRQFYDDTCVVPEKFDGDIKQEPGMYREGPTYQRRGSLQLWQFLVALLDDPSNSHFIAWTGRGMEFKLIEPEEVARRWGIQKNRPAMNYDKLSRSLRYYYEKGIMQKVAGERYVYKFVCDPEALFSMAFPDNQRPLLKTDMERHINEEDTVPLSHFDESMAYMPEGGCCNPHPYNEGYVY
Sequence of ETV5 (P41161 whole entry): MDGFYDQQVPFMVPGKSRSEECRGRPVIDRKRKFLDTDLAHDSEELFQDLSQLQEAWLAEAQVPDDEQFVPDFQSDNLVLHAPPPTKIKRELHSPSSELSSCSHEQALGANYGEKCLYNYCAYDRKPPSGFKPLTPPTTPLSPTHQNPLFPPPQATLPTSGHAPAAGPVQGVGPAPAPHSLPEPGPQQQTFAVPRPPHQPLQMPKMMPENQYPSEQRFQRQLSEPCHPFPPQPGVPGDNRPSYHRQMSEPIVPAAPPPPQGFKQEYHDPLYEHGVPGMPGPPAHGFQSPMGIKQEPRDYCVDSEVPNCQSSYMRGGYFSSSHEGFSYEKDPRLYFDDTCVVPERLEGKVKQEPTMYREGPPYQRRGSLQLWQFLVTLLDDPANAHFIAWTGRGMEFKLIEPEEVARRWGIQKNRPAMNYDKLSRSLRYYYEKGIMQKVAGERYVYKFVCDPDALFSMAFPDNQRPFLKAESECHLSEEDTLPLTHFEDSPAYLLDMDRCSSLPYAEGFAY

Take CTTTTT: the binding signal with FEV was 1.35 fold enrichment (6-mer frequency, TF over GST control); with ETV5, 1.28 fold enrichment (6-mer frequency, TF over GST control); with HSF1 it was 1.23 fold enrichment (6-mer frequency, TF over GST control); with SPIC, 1.34 fold enrichment (6-mer frequency, TF over GST control); in the assay with ELF4, 1.43 fold enrichment (6-mer frequency, TF over GST control); with ELK4 it was 1.24 fold enrichment (6-mer frequency, TF over GST control). The binding signal with ETV2 was 1.28 fold enrichment (6-mer frequency, TF over GST control); in the assay with ELF3, 1.58 fold enrichment (6-mer frequency, TF over GST control); in the assay with CRX it was 1.25 fold enrichment (6-mer frequency, TF over GST control); with ETV1 it was 1.32 fold enrichment (6-mer frequency, TF over GST control); with ERF, 1.31 fold enrichment (6-mer frequency, TF over GST control); with ETV3L it was 1.35 fold enrichment (6-mer frequency, TF over GST control). Besides, the binding signal with ETS2 was 1.31 fold enrichment (6-mer frequency, TF over GST control); in the assay with SPDEF it was 1.32 fold enrichment (6-mer frequency, TF over GST control); with ETV7, 1.37 fold enrichment (6-mer frequency, TF over GST control); in the assay with ELF5 it was 1.31 fold enrichment (6-mer frequency, TF over GST control); in the assay with ETV3 it was 1.24 fold enrichment (6-mer frequency, TF over GST control); with ETV6 it was 1.3 fold enrichment (6-mer frequency, TF over GST control).
